Rows were chosen to be rich in hits. Some 3.1% of all compounds tested hit in one or more screens of this group.
VDR inh: inhibitors of human vitamin D receptor. VDR-SRC2-3 peptide fluorescence polarization, 2 h. Potency, µM, actives largely listed as inhibitors. 400,000 compounds, 0.93% hits
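Signal is fluorescence polarization, reporting how far test compounds block the interaction of VDR with the SRC2-3 coregulator peptide after a 2 h room-temperature incubation.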
uPA surface inh: blocks generation of uPA at the cell surface; cell surface uPA generation assay, qHTS; Potency, µM (titrated, usually from 38.3 µM), usual class: inhibitors; 330,000 compounds, 0.31% hits; active = well fitted inhibition curve with a large enough effect; inconclusive = small, poorly fitted or top-dose-only effect; inactive = no such curve, though single readings can be large or run the other way; tested in mouse RAW 264.7 cells; note: nearly all actives have a fitted effect of over 55% in size
PLK1 PBD inh: inhibitors of human PLK1 polo-box domain binding; P53350; Plk1 PBD binding of FITC phosphopeptide, fluorescence polarization; Potency, µM, most hits filed as inhibitors; 360,000 compounds, 2.8% hits; AID 720504; note: series mostly up to about 57 µM; nearly all actives have a fitted effect of over 65% in size
TSHR antag: antagonists of human thyroid stimulating hormone receptor. 330,000 compounds, 0.2% hits. activity change, negative = inhibition, % at 11.5 µM. TSHR-expressing cells, TSH-stimulated cAMP HTRF, 2 h; hits give low values;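 active = activity change below a set negative limit, meaning inhibition stronger than a set level, cut at about -70% in these data; inconclusive = activity change between two set negative limits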
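Cell-based HTRF cAMP assay; TSHR cells + compound, TSH EC80 (4nM final), 2 h, 37 deg C. Lysis with anti-cAMP cryptate and cAMP-d2, 30 min RT, read 665/620 nm.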
TSG101-PTAP inh: blocks PTAP/TSG101 interaction to inhibit HIV-1 budding | 340,000 tested, under 10 active | Q99816 | Fluorescence polarization, FITC-PTAP peptide / Tsg101 binding | AID 493005 | Potency, µM (titrated, usually from 115 µM), usual class: inhibitors; active = well fitted inhibition curve with a large enough effect in the main read-out, with a control signal flat, not every such curve was filed as active; inconclusive = small, poorly fitted or top-dose-only effect, or effect the other way, or a change in a side signal; inactive = no such curve, though single readings can be large or run the other way
Target sequence (Q99816 whole entry, looked up): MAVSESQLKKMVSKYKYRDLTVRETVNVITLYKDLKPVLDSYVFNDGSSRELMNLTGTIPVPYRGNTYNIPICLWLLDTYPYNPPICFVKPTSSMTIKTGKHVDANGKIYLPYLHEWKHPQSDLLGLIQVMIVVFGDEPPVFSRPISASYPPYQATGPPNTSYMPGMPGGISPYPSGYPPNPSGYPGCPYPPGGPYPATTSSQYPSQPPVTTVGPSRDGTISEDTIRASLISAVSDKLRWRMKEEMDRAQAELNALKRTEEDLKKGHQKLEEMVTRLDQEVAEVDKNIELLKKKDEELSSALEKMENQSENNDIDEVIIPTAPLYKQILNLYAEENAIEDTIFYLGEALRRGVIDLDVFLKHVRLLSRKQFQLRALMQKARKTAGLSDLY
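FP read-out: FITC-PTAP peptide, 50 nM final, binding Tsg101 binding domain, 10 uM final; 20 min, r.t.; 10 mM HEPES pH 7.5, 0.15 M NaCl, 0.01% Tween 20, 3 mM EDTA, 0.1 mM TCEP.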
USP1 UbRho: validation of human USP1/UAF1 inhibitors. shares compounds with VDR inh. Ub-Rhodamine cleavage, fluorescence kinetic read. Potency, µM (top dose mostly 114 µM), actives largely listed as inhibitors. 50 compounds, 50% hits. AID 540327
VDR inh confirm: confirmation of human vitamin D receptor inhibitors. 840 compounds, 89% hits. Potency, µM, hits mostly inhibitors. shares compounds with VDR inh. VDR-coactivator inhibition assay, qHTS confirmation. AID 602199
VDR FP: VDR (human) coactivator binding inhibition, fluorescein polarization; Potency, µM (highest dose often 57.1 µM), hits mostly inhibitors; 840 compounds, 48% hits; VDR-coactivator binding, fluorescein fluorescence polarization; shares compounds with VDR inh; AID 602200
VDR bla: confirmation of human vitamin D receptor inhibitors in reporter cells | shares compounds with VDR inh | VDR beta-lactamase reporter cells, FRET ratio; cells co-treated with VDR agonist LG190178 | Potency, µM (doses to about 46.1 µM), most hits filed as inhibitors | 840 compounds, 23% hits | AID 602202
VDR viability: cell toxicity, VDR inhibitor hit counter-screen | shares compounds with VDR inh | cytotoxicity counter-screen, cell viability, qHTS | Potency, µM (titrated, usually from 48.3 µM), actives largely listed as cytotoxic | 840 compounds, 18% hits; note: nearly all actives have a fitted effect of over 75% in size
A number is an active result; 0 = inactive; ? = inconclusive; - = no result given. Unless noted, calls come from the whole dose curve; as a rule, active = well fitted curve in the direction sought with a large enough effect; inconclusive = small, poorly fitted or top-dose-only effect, or another doubt; inactive = no such curve, though single readings can be large; an effect the other way counts as inactive or inconclusive.

SMILES	VDR inh	uPA surface inh	PLK1 PBD inh	TSHR antag	TSG101-PTAP inh	VDR inh confirm	VDR FP	VDR bla	VDR viability	others
CCN(CC)S(=O)(=O)c1nnc(NC(=O)COc2ccc(C)cc2)s1	0	-	-	-	-	-	-	-	-
CCOc1ccc(-n2c(SCC(=O)Nc3ccc(OC)cc3)nc3c(c2=O)SCC3)cc1	0	0	0	0	0	-	-	-	-
Cc1cc(C)c(C#N)c(=N)o1	44.7µM	0	4.74µM	0	0	?	?	0	0
NC(=O)COc1ccc(C(=O)/C=C2/C(=O)Nc3ccccc32)cc1	?	0	?	0	0	?	?	0	0
O=C(Nc1ccccc1)c1nc(S(=O)(=O)Cc2ccccc2F)ncc1Cl	-	-	-	-	-	2.51	2.51µM	3.26µM	13.4µM
CCOC(=O)c1cc(-c2ccccc2)sc1NC(=O)c1ccc(OC)cc1	50µM	0	5.3µM	0	0	30	13µM	0	0
CCOC(=O)c1c(-c2ccc(C)s2)csc1N	79µM	0	5.3µM	0	0	19	11µM	0	0
CCC1CCCCN1S(=O)(=O)c1ccc(NC(=O)c2nc(S(C)(=O)=O)ncc2Cl)cc1 (centres undefined)	20µM	0	12µM	-84	0	6	3.2µM	12µM	9.2µM
CC1=C(C)CS(=O)N(S(=O)(=O)c2ccccc2)C1 (centres undefined)	3.16µM	-	1.5µM	0	0	3.77	?	0	0
Cc1nc2[nH]c(=S)[nH]c(=O)c2nc1C	0	0	0	-	0	-	-	-	-
CCc1nnc(NC(=O)c2nc(S(=O)(=O)Cc3cccc(C)c3)ncc2Cl)s1	12.6µM	0	26.7µM	0	0	2.99	?	5.8µM	?
CCOC(=O)c1c(N)sc(C(=O)N(C)C)c1C	0	0	0	0	0	-	-	-	-
Cc1cccc(C(=O)Nc2ccc(C(=O)/C=C/c3ccncc3)cc2)c1	16µM	0	0	0	0	7.5	6.3µM	?	?
c1cn2cc(-c3ccc4c(c3)OCO4)nc2s1	20µM	0	23.8µM	0	0	?	?	0	0
COc1ccc(/C=N/NC(=O)CCCOc2ccc(Cl)cc2Cl)cc1	0	0	0	0	0	-	-	-	-
CC(C)(C)C1C/C(=C/c2ccccn2)C(=O)/C(=C/c2ccccn2)C1 (centres undefined)	?	0	?	0	0	2.5	2µM	1µM	12µM
Cn1c(N)c(C(=O)Nc2ccc(-c3ccccc3)cc2)sc1=S	?	0	15µM	0	0	18	22µM	?	?
Cc1ccc(-c2ccc(/C=C3/NC(=O)NC3=O)o2)cc1[N+](=O)[O-]	0	0	0	0	0	-	-	-	-
CS(=O)(=O)c1ccc(S(=O)CC(=O)Oc2ccc(Cl)cc2)c([N+](=O)[O-])c1 (centres undefined)	3.55µM	?	2.99µM	0	0	2.51	1.58µM	18.4µM	?
N[C@@H](Cc1cc(-c2ccc(Cl)cc2Cl)cc(CP(=O)(O)O)c1O)C(=O)O	45µM	-	-	-	-	-	-	-	-	USP1 UbRho=42µM
COc1ccc2cc(-c3ccccc3)ncc2c1	0	?	0	0	0	-	-	-	-
O=S(=O)(c1ccc(N=C2NN=C(c3cc(F)ccc3F)CS2)cc1)N1CCOCC1	1.58µM	0	?	0	0	2.51	?	0	?
COc1ccc(OCc2nn3c(-c4cccc(OC)c4)nnc3s2)cc1	0	0	0	0	0	-	-	-	-
CCOC(=O)C1CCN(C(=O)Nc2ccc3c(c2)nc(C)n3C)CC1	0	0	0	0	0	-	-	-	-
O=C(c1ccccc1)C(CCC(CN1CCOCC1)C(=O)c1ccccc1)CN1CCOCC1 (centres undefined)	?	0	0	0	0	?	?	20.6µM	0
SMILES	VDR inh	uPA surface inh	PLK1 PBD inh	TSHR antag	TSG101-PTAP inh	VDR inh confirm	VDR FP	VDR bla	VDR viability	others
Cc1cc(O)c(C(=O)/C=C/c2ccc(C(C)C)cc2)c(=O)o1	?	0	0	0	0	6.3	?	?	0
Cc1cccn2c(=O)c3cc(C(=O)N(Cc4ccccc4)C(C)C)sc3nc12	0	-	-	-	-	-	-	-	-
CC(Sc1nc2c([nH]c3ccccc32)c(=O)n1-c1ccccc1)c1ccccc1 (centres undefined)	0	-	-	-	-	-	-	-	-
C[C@@H]1CCCCO[C@@H](CN(C)C(=O)Nc2ccc3c(c2)OCO3)[C@@H](C)CN([C@H](C)CO)C(=O)c2cc(N(C)C)ccc2O1	-	-	0	-	-	-	-	-	-
Cc1cc(C)cc(NC(=O)CSc2nc3sc4c(c3c(=O)[nH]2)CCCC4)c1	0	-	-	-	-	-	-	-	-
Cc1cccc(C2NS(=O)(=O)N=C2N)c1 (centres undefined)	0	0	0	0	0	-	-	-	-
COc1ccc(CC(=O)NCc2n[nH]c(=S)n2-c2cccc(C)c2)cc1	0	0	0	0	0	-	-	-	-
CCN(CC)c1ccc(C=Nc2ccc(N(C)C)cc2)c(O)c1	?	0	0	0	?	4	0	0	0
CCN(CC)S(=O)(=O)c1ccc(C(=O)Nc2nc3c(Cl)cc(Cl)cc3s2)cc1	0	-	-	-	-	-	-	-	-
CCOc1ccc(/C=C/C(=O)c2c(O)c3ccccc3oc2=O)cc1	8.9µM	0	0	0	?	8.4	0	0	?
COc1ccc(C(=O)Oc2ccc(C(=S)N3CCOCC3)cc2)cc1	70.8µM	0	10.6µM	0	0	26.7	25.1µM	0	0
C=Cc1ccc(CN2C(=O)N(c3ccc(C)c(C)c3)S(=O)(=O)c3ccccc32)cc1	0	-	-	-	-	-	-	-	-
COc1ccc(-c2nnc(SCC(=O)N3CCC(C)CC3)o2)cc1	0	-	-	-	-	-	-	-	-
C/C(CC1CC(C)(C)OC1=O)=N\NC(N)=S (centres undefined)	0	0	0	0	0	-	-	-	-
O=C1/C(=C/c2ccccn2)COc2ccccc21	?	-	0	0	0	13	22µM	?	0
CCCSc1oc(-c2cccs2)nc1S(=O)(=O)c1ccc(C)cc1	0	-	-	-	-	-	-	-	-
O=C(NCCc1nc2ccccc2n1CCOc1ccccc1)C1CCCCC1	0	-	-	-	-	-	-	-	-
CCOC(=O)C1=C(C)N=C2SC(C(=O)OC)=CC(=O)N2C1c1ccc(F)cc1 (centres undefined)	22.4µM	?	0	0	0	13.4	?	0	?
Cc1cc2c(cc1Cl)N(C(=O)Nc1ccc(Oc3cccnc3C)nc1)CC2	0	-	-	0	-	-	-	-	-	USP1 UbRho=?

Bioassay records (PubChem)
